Screens from PubChem BioAssay.
CCHF vOTU inh-1 = CCHFV vOTU protease inhibition; Pep-AMC fluorescence; inhibition, % at 11.5 µM; hit rate 0.55% among 370,000; AID 651958; in the data active = inhibition above about 30%; also: 0% = vehicle wells with enzyme and 100% = no enzyme wells
RecA intein inh = inhibitors of M. tuberculosis RecA intein splicing; cell-free RecA intein splicing, fluorescence; inhibition, % (concentration not given with the values); hit rate 0.75% among 290,000; in the data active = inhibition above about 30%; inconclusive = no clear call, values can overlap the other calls;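 also: 0% = vehicle wells and 100% = reference inhibitor control wells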
Target sequence (P9WHJ3 whole entry, looked up): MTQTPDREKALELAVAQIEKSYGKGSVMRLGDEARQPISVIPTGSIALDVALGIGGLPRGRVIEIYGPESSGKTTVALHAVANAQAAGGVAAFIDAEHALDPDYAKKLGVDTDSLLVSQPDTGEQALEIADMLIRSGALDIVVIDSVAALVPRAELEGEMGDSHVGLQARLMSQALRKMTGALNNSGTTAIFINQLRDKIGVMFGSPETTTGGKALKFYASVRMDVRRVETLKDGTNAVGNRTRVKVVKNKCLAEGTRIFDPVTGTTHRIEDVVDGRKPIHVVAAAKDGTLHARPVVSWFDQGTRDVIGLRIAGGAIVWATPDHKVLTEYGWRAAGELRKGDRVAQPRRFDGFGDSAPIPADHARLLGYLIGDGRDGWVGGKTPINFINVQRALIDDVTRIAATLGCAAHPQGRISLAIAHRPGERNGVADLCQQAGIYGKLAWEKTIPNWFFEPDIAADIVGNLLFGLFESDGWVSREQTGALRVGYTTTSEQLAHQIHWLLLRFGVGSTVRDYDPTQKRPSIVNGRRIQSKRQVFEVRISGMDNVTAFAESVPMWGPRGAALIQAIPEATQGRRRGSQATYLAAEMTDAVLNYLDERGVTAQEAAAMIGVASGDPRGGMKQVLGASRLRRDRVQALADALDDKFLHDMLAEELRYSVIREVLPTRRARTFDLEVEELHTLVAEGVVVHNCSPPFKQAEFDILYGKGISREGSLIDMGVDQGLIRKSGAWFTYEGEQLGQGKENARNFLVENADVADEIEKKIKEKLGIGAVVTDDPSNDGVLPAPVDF
Mtb betalactam = beta-lactam sensitization of Mtb H37Rv | M. tuberculosis H37Rv growth with meropenem, percent inhibition | inhibition, % at 25 µM | hit rate 0.27% among 330,000 | AID 434955;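 also: growth measured after seven days incubation then overnight dye step; 0% = bacteria only wells and 100% = bacteria with antibiotic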
PfHsp40 yeast = restores yeast growth despite PfHsp40 toxicity; hit rate 0.68% among 340,000; growth rescue, % at 12.5 µM; AID 504582; S. cerevisiae expressing PfHsp40, growth rescue, ATP luminescence; in the data active = growth rescue above about 28%, passing the limit was not always enough; inconclusive = no clear call, values can overlap the other calls;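 also: yeast W303a lacking pdr1 and pdr3 grown in galactose medium; growth measured after three days at 30 °C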
Mtb hypoxia inh = Mtb hypoxia fluorescent reporter inhibition. M. tuberculosis hypoxia-regulated fluorescent reporter, fluorescence. fluorescence inhibition, % (concentration not given with the values). hit rate 0.1% among 300,000. AID 1159583; in the data active = fluorescence inhibition mostly above about 23%, no sharp cut-off; inactive = mostly below about 17%
GFP chromo cs = counter-screen GFP chromophore formation inhibition. shares compounds with RecA intein inh. cell-free GFP chromophore formation, fluorescence. EC50, µM. hit rate 83% among 2,100. AID 434968
CCHF vOTU inh-2 = confirmation of CCHF virus vOTU protease inhibitors; hit rate 17% among 1,900; inhibition, % at 11.5 µM; shares compounds with CCHF vOTU inh-1; Recombinant CCHFV vOTU, Pep-AMC fluorescence; in the data active = inhibition above about 30%
Starred values were filed as active, the others as inactive. An excerpt weighted towards active compounds, which were near 1.7% of everything screened. Unless noted, no rule for the calls is given here.

What do the screens show for `Cc1coc2c1C(=O)C(=O)c1c-2ccc2c1CCCC2(C)C`?
CCHF vOTU inh-1: 13; RecA intein inh: 12; Mtb betalactam: 99; PfHsp40 yeast: inconclusive

What do the screens show for `Cc1ccc(C(=O)NN=Cc2ccc(N3CCOCC3)cc2)c(C)c1`?
Mtb hypoxia inh: 1

Results for Oc1ccc(N=Cc2ccc(OCc3ccccc3)cc2)cc1 ?
CCHF vOTU inh-1: 94*; RecA intein inh: 46*; Mtb betalactam: 0; PfHsp40 yeast: 2; Mtb hypoxia inh: 7; GFP chromo cs: >38; CCHF vOTU inh-2: 67*

How did CC(NC(=O)c1ncn(Cc2ccccc2)c1C(=O)NC(C)c1ccccc1)c1ccccc1 (stereo unspecified) do in these assays?
Mtb hypoxia inh: 12

How did O=C(Nc1nc(-c2ccccc2)cs1)c1ccccc1NS(=O)(=O)c1ccc(F)cc1 do in these assays?
CCHF vOTU inh-1: 38*; RecA intein inh: 35*; Mtb betalactam: 1; PfHsp40 yeast: 7; Mtb hypoxia inh: 12; GFP chromo cs: 28*; CCHF vOTU inh-2: -2

How did Cc1ccc(CNC(=O)CON=Cc2ccc(C(C)(C)C)cc2)cc1 do in these assays?
Mtb hypoxia inh: 5

What do the screens show for `Cc1ccccc1NC1=C/C(=N\S(=O)(=O)c2cccs2)c2ccccc2C1=O`?
CCHF vOTU inh-1: 101*; RecA intein inh: 37*; Mtb betalactam: 94; PfHsp40 yeast: -1; Mtb hypoxia inh: 6; GFP chromo cs: 1*; CCHF vOTU inh-2: 98*

Results for O=C(O)CSc1cc(NS(=O)(=O)c2ccc(Br)cc2)c2ccccc2c1O ?
CCHF vOTU inh-1: 114*; RecA intein inh: 97*; Mtb betalactam: 8; PfHsp40 yeast: 0; GFP chromo cs: 0.68*; CCHF vOTU inh-2: 104*

Results for CCn1cc(C(=O)NC(C)C23CC4CC(CC(C4)C2)C3)cn1 (stereo unspecified) ?
CCHF vOTU inh-1: 0; RecA intein inh: 0; Mtb betalactam: 4; PfHsp40 yeast: 1

How did CCCCNC(=O)C1(C)CCN1C(=O)Cc1cccc2ccccc12 (stereo unspecified) do in these assays?
CCHF vOTU inh-1: 47*; CCHF vOTU inh-2: -23

How did CCC(=O)N(C1=C(NC)C(=O)c2ccccc2C1=O)C(C)C do in these assays?
CCHF vOTU inh-1: 47*; RecA intein inh: 45*; Mtb betalactam: 5; PfHsp40 yeast: 0; Mtb hypoxia inh: -10; GFP chromo cs: 39*; CCHF vOTU inh-2: 23

What do the screens show for `CCO/C=C1/C(=O)N(C)C(=O)c2cc(OC)ccc21`?
CCHF vOTU inh-1: 78*; RecA intein inh: 85*; Mtb betalactam: -7; PfHsp40 yeast: -1; GFP chromo cs: >38; CCHF vOTU inh-2: 77*

What do the screens show for `COc1ccc(OCc2cc(C(=O)NC3CCOC(C)(C)C3)no2)c2ccccc12` (stereo unspecified)?
CCHF vOTU inh-1: 43*; RecA intein inh: 54*; Mtb betalactam: 3; PfHsp40 yeast: -2; GFP chromo cs: 12*; CCHF vOTU inh-2: 22

How did CC1(Cc2cccc(C(F)(F)F)c2)C(=O)Nc2ccc(-c3ccc(F)c(Cl)c3)cc21 (stereo unspecified) do in these assays?
CCHF vOTU inh-1: 32*; CCHF vOTU inh-2: -1

Results for COC(=O)c1ccccc1-c1ccc(C(c2c(C)[nH][nH]c2=O)c2c(C)[nH][nH]c2=O)o1 ?
CCHF vOTU inh-1: 43*; RecA intein inh: 95*; Mtb betalactam: -3; PfHsp40 yeast: 0; Mtb hypoxia inh: 10; GFP chromo cs: 0.45*; CCHF vOTU inh-2: -12

Results for Nc1nnc(CCS(=O)(=O)c2cc(Cl)ccc2Cl)s1 ?
CCHF vOTU inh-1: -1; RecA intein inh: -2; Mtb betalactam: -14; PfHsp40 yeast: -1; Mtb hypoxia inh: -2

What do the screens show for `FC(F)(F)c1cccc(N2CCNCC2)c1`?
RecA intein inh: 0; Mtb betalactam: -1; Mtb hypoxia inh: -2

What do the screens show for `CCOc1ccc(/C(O)=C2\C(=O)C(=O)N(CCN(C)C)C2c2cccc(OC)c2OC)cc1Cl` (stereo unspecified)?
CCHF vOTU inh-1: 30*; RecA intein inh: 2; Mtb betalactam: 3; PfHsp40 yeast: -1; CCHF vOTU inh-2: -9

How did CCCCCCC(C)(C)c1ccc(C2CC(O)CCC2CCCO)c(O)c1 (stereo unspecified) do in these assays?
Mtb hypoxia inh: 9

What do the screens show for `COc1ccc(OC)c(NC(=O)Nc2ccc(O)c3ccccc23)c1`?
CCHF vOTU inh-1: 73*; RecA intein inh: 78*; Mtb betalactam: 4; PfHsp40 yeast: -1; Mtb hypoxia inh: -1; GFP chromo cs: 1.2*; CCHF vOTU inh-2: -15

What do the screens show for `CC(=O)c1cc(O)c2ccccc2c1O`?
CCHF vOTU inh-1: 37*; RecA intein inh: 70*; Mtb betalactam: 4; PfHsp40 yeast: -1; Mtb hypoxia inh: 4; GFP chromo cs: 6.9*; CCHF vOTU inh-2: -9

Results for COc1ccc(OC)c(/C=C(\NC(=O)c2ccccc2)C(=O)NN=Cc2ccc(C)s2)c1 ?
Mtb hypoxia inh: 6

What do the screens show for `O=C(NN=Cc1cccnc1)c1ccc(F)cc1`?
Mtb hypoxia inh: 11

Results for CCOc1ccc(C(O)=C2C(=O)C(=O)N(CCOCCO)C2c2ccccc2)cc1 (stereo unspecified) ?
Mtb hypoxia inh: 7

How did COc1ccc(/C=C2/C(=O)N(c3ccccc3)N=C2C)cc1Br do in these assays?
CCHF vOTU inh-1: 74*; RecA intein inh: 45*; Mtb betalactam: 3; PfHsp40 yeast: 1; Mtb hypoxia inh: -6; GFP chromo cs: 8*; CCHF vOTU inh-2: 0

What do the screens show for `CN(C)c1ccc(/C=C/c2nc3ccccc3c(=O)n2CCO)cc1`?
CCHF vOTU inh-1: 30*; RecA intein inh: -5; Mtb betalactam: 6; PfHsp40 yeast: -2; Mtb hypoxia inh: -4; CCHF vOTU inh-2: -5

How did CC(=NNC(=O)c1cc(-c2ccc(C)s2)[nH]n1)c1ccncc1 do in these assays?
Mtb hypoxia inh: 3

Results for CC(=O)c1c(C)[nH]c(C(=O)CN(C)CC(=O)Nc2ccccc2Cl)c1C ?
CCHF vOTU inh-1: 7; Mtb betalactam: -3; PfHsp40 yeast: 0; Mtb hypoxia inh: 13

What do the screens show for `O=[N+]([O-])c1ccc(N(CCO)CCO)c2c1no[n+]2[O-]`?
CCHF vOTU inh-1: 19
